The values below come from PubChem BioAssay (EPA / NIEHS).

Test [1] is described as follows: ATG_PPRE_CIS: Attagene CIS-FACTORIAL HepG2 Assay for human Peroxisome Proliferator-activated Response Element (PPRE) (AID 2282958). The settings on record: HepG2 PPRE cis-element reporter, Attagene transcription factor profiling; actives raise or lower the signal. The procedure, abridged: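 HepG2 cells transiently transfected with multiplexed cis-element reporter units measure endogenous transcription factor activity. After 24 h compound exposure, reporter mRNA is quantified by RT-PCR, 6-FAM labeling, HpaI digestion and capillary electrophoresis; bidirectional fits are made against DMSO baseline.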

A short description of test [2]: ATG_RORE_CIS: Attagene CIS-FACTORIAL HepG2 Assay for human RAR-related Orphan Receptor Element (RORE) (AID 2282959). The settings on record: HepG2 Attagene cis-factorial RORE reporter, mRNA; actives raise or lower the signal. The procedure, abridged:
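HepG2 cells transiently transfected with multiple cis-element reporter transcription units, exposed to chemical for 24 h. Reporter mRNA quantified by RT-PCR, 6-FAM primer-extension labeling, HpaI digestion and capillary electrophoresis; bidirectional fit versus DMSO baseline.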

The nature of test [3]: ATG_Sox_CIS: Attagene CIS-FACTORIAL HepG2 Assay for human SRY-box transcription factor (SOX) (AID 2282960). The settings on record: HepG2 Attagene cis-factorial SOX reporter, mRNA; actives raise or lower the signal. The essentials:
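HepG2 cells transiently transfected with cis-element-driven multiple reporter transcription units, dosed 24 h; reporter mRNA measured by RT-PCR, FAM labelling, HpaI digestion and capillary electrophoresis. Bidirectional fit versus DMSO baseline.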

For test [4], the target named is Transcription factor Sp1 (Homo sapiens) (UniProt P08047). The test can be described thus: ATG_Sp1_CIS: Attagene CIS-FACTORIAL HepG2 Assay for human Specificity Protein 1 (Sp1) (AID 2282961). The settings on record: HepG2 Sp1 cis-reporter transcription, actives raise or lower the signal. The procedure, abridged: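 HepG2 cells transiently transfected with multiple reporter transcription units driven by cis-regulatory elements; Sp1-responsive reporter mRNA measured 24 h after dosing by RT-PCR and capillary electrophoresis fluorescence, fitted bidirectionally against DMSO baseline.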
Chain of Transcription factor Sp1 (Homo sapiens) (P08047 whole entry, looked up): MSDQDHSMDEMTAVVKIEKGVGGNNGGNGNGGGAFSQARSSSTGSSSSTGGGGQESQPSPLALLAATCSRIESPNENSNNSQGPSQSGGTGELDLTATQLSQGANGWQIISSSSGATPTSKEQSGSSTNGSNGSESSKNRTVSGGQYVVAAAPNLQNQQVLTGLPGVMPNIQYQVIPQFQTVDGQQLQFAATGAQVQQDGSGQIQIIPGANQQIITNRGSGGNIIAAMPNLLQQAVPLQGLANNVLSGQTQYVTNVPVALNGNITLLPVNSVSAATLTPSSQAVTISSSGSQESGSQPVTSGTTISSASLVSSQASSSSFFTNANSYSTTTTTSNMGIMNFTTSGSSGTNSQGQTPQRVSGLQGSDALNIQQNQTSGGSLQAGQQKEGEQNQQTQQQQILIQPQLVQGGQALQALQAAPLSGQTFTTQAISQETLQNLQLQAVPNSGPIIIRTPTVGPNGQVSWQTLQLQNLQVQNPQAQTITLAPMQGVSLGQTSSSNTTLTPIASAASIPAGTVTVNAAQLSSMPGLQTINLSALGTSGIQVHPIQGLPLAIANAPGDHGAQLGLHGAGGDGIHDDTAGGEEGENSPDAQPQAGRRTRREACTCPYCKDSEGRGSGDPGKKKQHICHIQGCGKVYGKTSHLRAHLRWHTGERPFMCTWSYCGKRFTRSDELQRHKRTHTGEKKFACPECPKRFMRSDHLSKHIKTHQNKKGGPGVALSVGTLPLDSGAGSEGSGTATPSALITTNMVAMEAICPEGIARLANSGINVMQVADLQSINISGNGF

Test [5] is described as follows: ATG_SREBP_CIS: Attagene CIS-FACTORIAL HepG2 Assay for human Sterol Regulatory Element Binding (SREBP) (AID 2282962). The conditions noted are these: HepG2 Attagene cis-factorial SREBP reporter, mRNA; actives raise or lower the signal. The essentials: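 mRNA induction of transfected cis-promoter reporters in HepG2 cells, 24 h post-dose. Detection: RT-PCR with 6-FAM-labelled products, HpaI digest, capillary electrophoresis. DMSO served as negative control and baseline.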

The nature of test [6]: ATG_TA_CIS: Attagene CIS-FACTORIAL HepG2 Assay for human TA Basal Promoter (AID 2282964). The settings on record: HepG2 Attagene CIS-factorial TA basal promoter reporter; actives raise or lower the signal. The procedure, abridged: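 Background internal-marker endpoint from a 52-component HepG2 cis-reporter panel. Cells treated 24 h; reporter transcripts quantified via RT-PCR and CE fluorescence against DMSO baseline.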

Test [7] in a line: ATG_TCF_b_cat_CIS: Attagene CIS-FACTORIAL HepG2 Assay for human T-Cell-Factor with beta-catenin (TCF/b-cat) (AID 2282965). The conditions noted are these: HepG2 TCF/beta-catenin cis-reporter transcription, actives raise or lower the signal. The essentials: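 HepG2 cells transiently transfected with cis-promoter-driven multiplexed reporter units; reporter mRNA measured 24 h after dosing by RT-PCR, FAM labelling, HpaI digestion and capillary electrophoresis. Bidirectional fitting relative to DMSO baseline.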

Test [8] is described as follows: ATG_TAL_CIS: Attagene CIS-FACTORIAL HepG2 Assay for human TAL Basal Promoter (AID 2282966).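 Also: background control endpoint measuring basal TAL promoter reporter mRNA not a specific factor.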 The conditions noted are these: HepG2 Attagene cis-factorial TAL promoter reporter; actives raise or lower the signal. The procedure, abridged:
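HepG2 cells were transiently transfected with promoter-driven multiplexed reporter units and dosed for 24 h. Reporter mRNA was measured by RT-PCR with capillary electrophoresis fluorescence; bidirectional fits used DMSO as baseline, serving as a background control.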

Test [9] is described as follows: ATG_TGFb_CIS: Attagene CIS-FACTORIAL HepG2 Assay for human Transforming Growth Factor (TGF) (AID 2282967). The settings on record: HepG2 Attagene CIS TGFb reporter, mRNA transcription; actives raise or lower the signal. The procedure, abridged:
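Liver HepG2 line, cis-factorial reporter panel, 24 h dosing. Quantitation: RT-PCR products labeled with 6-FAM, cut with HpaI, resolved by capillary electrophoresis; DMSO-referenced bidirectional analysis.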

A short description of test [10]: ATG_VDRE_CIS: Attagene CIS-FACTORIAL HepG2 Assay for human Vitamin D Receptor Element (VDRE) (AID 2282968). The conditions noted are these: HepG2 VDRE cis-reporter transcription, actives raise or lower the signal. The essentials:
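Transiently transfected HepG2 cells carrying cis-regulated reporter transcription units were exposed for 24 h. Reporter mRNA was measured by RT-PCR with fluorescent labelling and capillary electrophoresis, and fitted in both directions against DMSO.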

Test [11] deals with Estrogen receptor (Homo sapiens) (UniProt P03372). The experiment in a line: ATG_ERa_TRANS: Attagene TRANS-FACTORIAL HepG2 Assay for human Estrogen Receptor alpha (ERa) (AID 2282970; active = hit-call score of the fitted dose curve at least 0.9, where 1 is the maximum). The conditions noted are these: HepG2 Attagene TRANS ERa GAL4 reporter, mRNA. The essentials:
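HepG2 cells transiently transfected with multiplexed GAL4-UAS reporter units; ERa activity read via exogenous chimeric NR-Gal4 protein. After 24 hour compound exposure, reporter mRNA measured by RT-PCR with 6-FAM labelling and capillary electrophoresis; gain-of-signal fitted relative to DMSO.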

Test [12] has as its target Steroid hormone receptor ERR1 (Homo sapiens) (UniProt P11474). The test can be described thus: ATG_ERRa_TRANS: Attagene TRANS-FACTORIAL HepG2 Assay for human Estrogen-Related Receptor alpha (ERRa) (AID 2282971; active = hit-call score of the fitted dose curve at least 0.9, where 1 is the maximum). The conditions noted are these: HepG2 Attagene TRANS reporter, ERRa transactivation. The essentials:
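HepG2 cells transiently transfected with multiplexed GAL4-UAS reporter units reading chimeric ERRa-Gal4 activity; 24 h compound exposure. Reporter mRNA measured by RT-PCR, 6-FAM labelling, HpaI digest and capillary electrophoresis; gain of signal fitted versus DMSO baseline.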

Test [13] concerns the target X-box-binding protein 1 (Homo sapiens) (UniProt P17861). The test can be described thus: ATG_Xbp1_CIS: Attagene CIS-FACTORIAL HepG2 Assay for human X-box Binding Protein 1 (XBP1) (AID 2282972). The settings on record: HepG2 XBP1 cis-element reporter, Attagene multiplex; actives raise or lower the signal. The essentials:
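Fluorescence-labelled cDNA fragments from reporter transcripts, separated by capillary electrophoresis, give the signal. Source: HepG2 cells transfected with promoter-driven reporter units, harvested 24 h post-dose. DMSO served as reference for bidirectional curve fitting.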

Test [14] can be described thus: ATG_M_19_TRANS: Attagene TRANS-FACTORIAL HepG2 Assay for M19 Transcription Factor (Internal Marker) (AID 2282974; active = hit-call score of the fitted dose curve at least 0.9, where 1 is the maximum). The conditions noted are these: HepG2 Attagene TRANS-FACTORIAL M19 internal marker reporter. The procedure, abridged: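 HepG2 cells transiently transfected with multiple GAL4-UAS reporter transcription units were exposed to chemicals for 24 h. Reporter mRNA was read by RT-PCR, 6-FAM primer extension, HpaI digestion and capillary electrophoresis; gain of signal fitted relative to DMSO.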

The nature of test [15]: ATG_GAL4_TRANS: Attagene TRANS-FACTORIAL HepG2 Assay for GAL4 (Internal Marker) (AID 2282976; active = hit-call score of the fitted dose curve at least 0.9, where 1 is the maximum). The settings on record: HepG2 Attagene TRANS GAL4 internal marker reporter. The essentials: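 HepG2 cells transiently transfected with multiplexed GAL4-UAS reporter constructs were dosed for 24 h. Reporter mRNA was measured by RT-PCR, 6-FAM primer extension, HpaI digestion and capillary electrophoresis, and gain of signal was fitted relative to DMSO.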

The target of test [16] is Bile acid receptor (Homo sapiens) (UniProt Q96RI1). The experiment in a line: ATG_FXR_TRANS: Attagene TRANS-FACTORIAL HepG2 Assay for Farnesoid X Receptor (FXR) (AID 2282979; active = hit-call score of the fitted dose curve at least 0.9, where 1 is the maximum;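 also: hits raise reporter mRNA above DMSO so AC50 marks FXR activation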). The conditions noted are these: HepG2 Attagene TRANS FXR-GAL4 reporter transcription. The procedure, abridged: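 HepG2 cells transiently transfected with reporter constructs in which a chimeric FXR-GAL4 protein drives a GAL4-UAS reporter; 24 h compound exposure. Reporter mRNA measured by RT-PCR, FAM labelling, HpaI digestion and capillary electrophoresis; gain-of-signal versus DMSO.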
Chain of Bile acid receptor (Homo sapiens) (Q96RI1 whole entry, looked up, the tested form may be a part): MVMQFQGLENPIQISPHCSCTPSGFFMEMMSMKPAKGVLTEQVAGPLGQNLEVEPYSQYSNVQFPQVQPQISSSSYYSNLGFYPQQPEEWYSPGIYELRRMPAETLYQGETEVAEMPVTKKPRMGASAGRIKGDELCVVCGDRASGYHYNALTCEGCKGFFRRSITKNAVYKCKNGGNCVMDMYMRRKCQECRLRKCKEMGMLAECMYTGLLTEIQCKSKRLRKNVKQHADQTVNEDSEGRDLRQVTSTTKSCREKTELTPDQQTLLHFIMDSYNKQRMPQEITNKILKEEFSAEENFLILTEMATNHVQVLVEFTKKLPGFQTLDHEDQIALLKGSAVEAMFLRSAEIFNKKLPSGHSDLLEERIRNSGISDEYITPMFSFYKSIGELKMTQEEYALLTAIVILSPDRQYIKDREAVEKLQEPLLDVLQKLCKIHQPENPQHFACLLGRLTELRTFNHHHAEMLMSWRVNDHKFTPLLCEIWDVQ

Test [17] deals with Estrogen-related receptor gamma (Homo sapiens) (UniProt P62508). The test can be described thus: ATG_ERRg_TRANS: Attagene TRANS-FACTORIAL HepG2 Assay for human Estrogen-Related Receptor gamma (ERRg) (AID 2282977; active = hit-call score of the fitted dose curve at least 0.9, where 1 is the maximum;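 also: hits increase reporter signal over DMSO so potencies reflect activators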). The settings on record: HepG2 Attagene TRANS reporter, ERRg transactivation. The essentials:
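HepG2 cells transiently transfected with multiplexed GAL4-UAS reporter units driven by chimeric NR-Gal4 proteins; 24 h exposure. Reporter mRNA quantified by RT-PCR, fluorescent labelling, HpaI digestion and capillary electrophoresis; gain of signal vs DMSO.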

Test [18] has as its target Glucocorticoid receptor (Homo sapiens) (UniProt P04150). The test can be described thus: ATG_GR_TRANS: Attagene TRANS-FACTORIAL HepG2 Assay for human Glucocorticoid Receptor (GR) (AID 2282978; active = hit-call score of the fitted dose curve at least 0.9, where 1 is the maximum;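 also: activators score as hits since higher reporter transcript over DMSO is fitted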). The conditions noted are these: HepG2 Attagene TRANS GR reporter, mRNA transcription. The essentials: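 HepG2 cells transiently transfected with multiplexed reporter units in which chimeric NR-GAL4 proteins drive GAL4-UAS reporters; 24 h compound exposure. Reporter mRNA measured by RT-PCR, 6-FAM labelling, HpaI digestion and capillary electrophoresis; gain-of-signal fitted versus DMSO.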

Test [19] has as its target Signal transducer and activator of transcription 3 (Homo sapiens) (UniProt P40763). The test can be described thus: ATG_STAT3_CIS: Attagene CIS-FACTORIAL HepG2 Assay for human Signal Transducer and Activator of Transcription 3 (STAT3) (AID 2282963). The conditions noted are these: HepG2, Attagene cis-factorial STAT3 reporter transcription; actives raise or lower the signal. The essentials: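 HepG2 cells transiently transfected with multiple cis-element-driven reporter units report endogenous transcription factor activity. After 24 h compound exposure, reporter mRNA is measured by RT-PCR, 6-FAM labelling, HpaI digestion and capillary electrophoresis. Fitted bidirectionally versus DMSO.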

For test [20], the target named is Nuclear receptor subfamily 1 group I member 3 (Homo sapiens) (UniProt Q14994). The experiment in a line: ATG_CAR_TRANS: Attagene TRANS-FACTORIAL HepG2 Assay for human Constitutive Androstane Receptor (CAR) (AID 2282969; active = hit-call score of the fitted dose curve at least 0.9, where 1 is the maximum;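 also: activators raise reporter mRNA above DMSO so AC50 marks induction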). The conditions noted are these: HepG2 Attagene TRANS-FACTORIAL CAR reporter. The essentials:
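HepG2 cells transiently transfected with GAL4-UAS reporter units; TRANS format reads activity of exogenous chimeric NR-Gal4 protein. After 24 h dosing, reporter mRNA quantified by RT-PCR, 6-FAM labelling and capillary electrophoresis; gain of signal fitted against DMSO.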

Molecules are shown by their SMILES. Inconclusive results are not listed. The source holds several records for some structures; these can differ, active in one and inactive in another. Active and inactive are the calls of the source. The calls were made as follows, unless noted: active = hit-call score of the fitted dose curve at least 0.9, where 1 is the maximum; inactive = score below 0.9.

Chain of Nuclear receptor subfamily 1 group I member 3 (Homo sapiens) (Q14994 whole entry, looked up, the tested form may be a part): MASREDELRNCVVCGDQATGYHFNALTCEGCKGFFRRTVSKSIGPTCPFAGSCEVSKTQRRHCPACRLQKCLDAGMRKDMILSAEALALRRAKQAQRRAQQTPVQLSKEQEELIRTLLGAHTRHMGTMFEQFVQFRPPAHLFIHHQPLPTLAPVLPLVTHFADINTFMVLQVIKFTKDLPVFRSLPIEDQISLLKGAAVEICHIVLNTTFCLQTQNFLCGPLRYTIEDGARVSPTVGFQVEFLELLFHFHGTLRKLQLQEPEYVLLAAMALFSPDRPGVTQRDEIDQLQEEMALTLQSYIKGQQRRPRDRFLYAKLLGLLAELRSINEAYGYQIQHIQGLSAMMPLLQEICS
Chain of Signal transducer and activator of transcription 3 (Homo sapiens) (P40763 whole entry, looked up): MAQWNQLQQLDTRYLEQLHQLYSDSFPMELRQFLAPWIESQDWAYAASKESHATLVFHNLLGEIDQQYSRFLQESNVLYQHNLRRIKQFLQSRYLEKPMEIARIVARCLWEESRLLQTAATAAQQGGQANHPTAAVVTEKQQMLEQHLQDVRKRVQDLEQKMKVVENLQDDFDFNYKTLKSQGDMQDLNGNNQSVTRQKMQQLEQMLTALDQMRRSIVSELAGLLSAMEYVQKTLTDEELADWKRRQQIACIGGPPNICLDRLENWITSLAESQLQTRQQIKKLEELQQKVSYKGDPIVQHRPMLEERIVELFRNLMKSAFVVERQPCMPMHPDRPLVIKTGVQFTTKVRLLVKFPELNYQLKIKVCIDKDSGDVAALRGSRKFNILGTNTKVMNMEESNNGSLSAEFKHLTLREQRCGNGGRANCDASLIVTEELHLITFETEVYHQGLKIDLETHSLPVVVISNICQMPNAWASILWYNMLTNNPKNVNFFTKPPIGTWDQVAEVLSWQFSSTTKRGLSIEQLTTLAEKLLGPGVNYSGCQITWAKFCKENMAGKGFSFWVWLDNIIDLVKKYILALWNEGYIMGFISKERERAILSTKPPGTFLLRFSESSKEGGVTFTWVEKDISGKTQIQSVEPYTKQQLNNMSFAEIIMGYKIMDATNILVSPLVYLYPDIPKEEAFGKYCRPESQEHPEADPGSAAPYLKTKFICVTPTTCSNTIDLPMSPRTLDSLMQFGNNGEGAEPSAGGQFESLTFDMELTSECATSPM
Chain of X-box-binding protein 1 (Homo sapiens) (P17861 whole entry, looked up, the tested form may be a part): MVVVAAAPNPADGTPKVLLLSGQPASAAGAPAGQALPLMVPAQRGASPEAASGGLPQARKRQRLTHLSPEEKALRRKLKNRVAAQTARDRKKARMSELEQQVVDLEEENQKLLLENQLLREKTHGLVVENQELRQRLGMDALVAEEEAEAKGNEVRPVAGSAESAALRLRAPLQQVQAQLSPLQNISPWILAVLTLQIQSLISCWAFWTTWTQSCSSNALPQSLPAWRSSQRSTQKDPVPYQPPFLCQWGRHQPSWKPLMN
Chain of Steroid hormone receptor ERR1 (Homo sapiens) (P11474 whole entry, looked up, the tested form may be a part): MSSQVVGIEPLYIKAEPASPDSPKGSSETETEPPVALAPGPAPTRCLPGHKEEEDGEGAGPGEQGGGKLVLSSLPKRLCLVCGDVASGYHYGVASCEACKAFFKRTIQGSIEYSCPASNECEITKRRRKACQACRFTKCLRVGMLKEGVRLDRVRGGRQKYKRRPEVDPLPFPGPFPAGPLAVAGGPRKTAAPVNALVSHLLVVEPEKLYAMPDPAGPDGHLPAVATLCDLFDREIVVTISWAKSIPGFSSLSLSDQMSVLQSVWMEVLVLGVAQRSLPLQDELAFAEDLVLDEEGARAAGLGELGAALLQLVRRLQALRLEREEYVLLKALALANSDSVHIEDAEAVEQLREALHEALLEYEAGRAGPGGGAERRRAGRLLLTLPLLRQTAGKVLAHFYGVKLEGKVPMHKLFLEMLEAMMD
Chain of Estrogen receptor (Homo sapiens) (P03372 whole entry, looked up, the tested form may be a part): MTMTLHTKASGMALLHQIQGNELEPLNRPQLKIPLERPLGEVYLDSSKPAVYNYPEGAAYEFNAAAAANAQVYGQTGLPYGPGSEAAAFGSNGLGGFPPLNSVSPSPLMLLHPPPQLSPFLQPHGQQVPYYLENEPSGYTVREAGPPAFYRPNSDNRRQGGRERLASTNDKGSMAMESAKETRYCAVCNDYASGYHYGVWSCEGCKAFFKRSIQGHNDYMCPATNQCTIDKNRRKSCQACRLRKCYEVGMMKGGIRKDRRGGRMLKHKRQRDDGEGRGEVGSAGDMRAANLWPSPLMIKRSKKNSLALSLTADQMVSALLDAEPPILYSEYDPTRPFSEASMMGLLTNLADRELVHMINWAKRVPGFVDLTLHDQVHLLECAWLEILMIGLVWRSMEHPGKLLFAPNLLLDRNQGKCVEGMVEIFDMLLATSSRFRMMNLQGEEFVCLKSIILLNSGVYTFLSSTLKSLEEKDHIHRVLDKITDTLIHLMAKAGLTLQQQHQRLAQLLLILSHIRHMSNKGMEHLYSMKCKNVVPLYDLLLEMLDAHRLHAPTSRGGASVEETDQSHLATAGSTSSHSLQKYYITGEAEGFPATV
Chain of Glucocorticoid receptor (Homo sapiens) (P04150 whole entry, looked up, the tested form may be a part): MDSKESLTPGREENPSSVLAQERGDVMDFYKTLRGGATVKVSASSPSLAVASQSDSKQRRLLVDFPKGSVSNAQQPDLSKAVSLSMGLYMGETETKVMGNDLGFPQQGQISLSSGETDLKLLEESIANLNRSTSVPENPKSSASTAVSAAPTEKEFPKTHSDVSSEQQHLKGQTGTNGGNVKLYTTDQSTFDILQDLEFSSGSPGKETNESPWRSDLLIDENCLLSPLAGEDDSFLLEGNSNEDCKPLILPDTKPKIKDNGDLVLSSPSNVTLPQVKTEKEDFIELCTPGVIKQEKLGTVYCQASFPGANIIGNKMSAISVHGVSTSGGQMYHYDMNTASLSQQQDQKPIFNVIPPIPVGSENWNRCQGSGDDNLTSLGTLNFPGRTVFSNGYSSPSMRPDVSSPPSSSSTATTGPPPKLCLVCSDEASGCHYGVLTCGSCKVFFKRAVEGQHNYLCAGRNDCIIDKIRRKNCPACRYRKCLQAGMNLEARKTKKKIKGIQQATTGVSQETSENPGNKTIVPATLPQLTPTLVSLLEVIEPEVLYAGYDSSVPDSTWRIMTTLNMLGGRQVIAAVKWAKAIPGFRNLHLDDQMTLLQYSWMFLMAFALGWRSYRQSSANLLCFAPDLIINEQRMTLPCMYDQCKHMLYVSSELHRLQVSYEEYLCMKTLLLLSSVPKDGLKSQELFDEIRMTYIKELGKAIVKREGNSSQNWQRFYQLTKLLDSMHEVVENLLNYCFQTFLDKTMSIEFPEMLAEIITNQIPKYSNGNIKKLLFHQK
Chain of Estrogen-related receptor gamma (Homo sapiens) (P62508 whole entry, looked up, the tested form may be a part): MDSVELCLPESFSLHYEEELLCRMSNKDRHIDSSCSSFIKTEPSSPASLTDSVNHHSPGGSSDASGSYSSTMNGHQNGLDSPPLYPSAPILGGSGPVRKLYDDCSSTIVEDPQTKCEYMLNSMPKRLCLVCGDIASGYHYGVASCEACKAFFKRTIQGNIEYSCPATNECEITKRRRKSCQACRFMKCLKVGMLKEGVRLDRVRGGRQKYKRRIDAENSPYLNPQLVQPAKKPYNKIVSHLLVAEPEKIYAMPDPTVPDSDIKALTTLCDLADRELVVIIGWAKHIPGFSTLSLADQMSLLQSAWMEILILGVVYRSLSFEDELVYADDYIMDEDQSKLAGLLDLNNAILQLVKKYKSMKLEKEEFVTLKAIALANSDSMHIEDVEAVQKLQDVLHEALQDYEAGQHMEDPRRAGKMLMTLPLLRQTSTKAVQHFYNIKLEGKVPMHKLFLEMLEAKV

As usually defined, the AC50 is the concentration giving half of the maximal activity seen. `CC1(C)CCC(Cc2ccc(Cl)cc2)C1(O)Cn1cncn1` (configuration not stated): the compound was classed as inactive in [1], in test [2], in [3], in test [4], in [6] and in test [7]. Moreover, the compound was classed as inactive in [8], in test [9], in test [12], in test [13], in test [14] and in test [15]. For the same compound, the result in test [16] was inactive. Moreover, the AC50 was 9.3 µM (active) in test [5], 17.7 µM (active) in test [10] and 5.3 µM (active) in test [11].

Consider `O=C1C(Cl)=C(Cl)C(=O)c2ccccc21`, for which the outcome in [1], in test [2], in test [3], in [4], in [5] and in test [6] was inactive. The outcome in test [7], in test [8], in test [9], in [10], in test [11] and in test [12] was inactive. Moreover, the call in test [13], in test [14], in test [15], in test [17] and in [18] was inactive.

Turning to `CC12CC1(C)C(=O)N(c1cc(Cl)cc(Cl)c1)C2=O` (configuration not stated), the compound was called inactive in test [1], in [2], in test [3], in test [4], in [5] and in [19]. Besides, the call in test [6], in test [7], in test [9], in test [10], in [20] and in test [13] was inactive. For the same compound, the call in [14] and in test [15] was inactive. Moreover, the AC50 in test [10] is 8.04 µM (active).

Take `CCOC(=O)Nc1cccc(OC(=O)Nc2ccccc2)c1`: the compound was classed as inactive in test [1], in test [2], in test [3], in test [4], in test [5] and in test [19]. The compound was called inactive in test [6], in [7], in test [9], in test [10], in [20] and in test [13]. In addition, the compound was classed as inactive in test [14] and in [15].
